# Only some compounds are listed: those with a hit (about 18% of all), similar ones and a draw of the others.
# Gal4-VP16 FLuc: Gal4-VP16 reporter inhibition counter-screen. 310,000 tested, 3.5% active. Drosophila S2 Gal4-VP16 UAS-luciferase, luminescence, 20 h. Potency, µM (series often up to 53.6 µM), actives largely listed as inhibitors;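 also: Gal4-VP16 expression switched on by copper sulfate through the metallothionein promoter; nearly all actives have a fitted effect of over 50% in size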
# DT40 TDP1 CPT: growth inhibition of DT40 Tdp1-/-;hTDP1 cells with camptothecin (screen for TDP1 inhibitors). 420,000 tested, 12% active. chicken DT40 Tdp1-/-;hTDP1 cells + 20 nM CPT, ATP luminescence, 48 h. Potency, µM (highest dose often 46.2 µM), actives largely listed as inhibitors; also: nearly all actives have a fitted effect of over 55% in size
#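 Chicken DT40 Tdp1-/- cells stably complemented with human TDP1 were seeded at 400 cells/well in medium containing 20 nM camptothecin, exposed to pin-transferred compounds, and grown at 37 °C for at least 48 hr. Viability was read as ATP luminescence.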
# IL-1B inflam inh: blocks inflammasome-driven IL-1 beta release | THP-1 LPS/ATP IL-1B secretion, AlphaLISA, 16 h; active compounds read low | AID 743279 | activity change, % at 57.5 µM | 360,000 tested, 4.7% active; in the data active = activity change below about -50%; inconclusive = mostly about -30% to -49%
#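 Secreted IL-1B measured by AlphaLISA bead assay after 16 h compound exposure of THP-1 cells; compounds (final up to 57.5 uM) added 1 h before LPS (250 ng/mL) and ATP (1.25 mM) stimulation; lower signal means less secretion.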
# RORg inh: blocks mouse ROR gamma transcriptional activity | Drosophila S2 Gal4-RORgamma UAS-luciferase reporter, 20 h | Potency, µM (top dose mostly 53.6 µM), usual class: inhibitors | 310,000 tested, 5.4% active; also: nearly all actives have a fitted effect of over 60% in size
# Target sequence (P51450 whole entry, looked up, the tested form may be a part): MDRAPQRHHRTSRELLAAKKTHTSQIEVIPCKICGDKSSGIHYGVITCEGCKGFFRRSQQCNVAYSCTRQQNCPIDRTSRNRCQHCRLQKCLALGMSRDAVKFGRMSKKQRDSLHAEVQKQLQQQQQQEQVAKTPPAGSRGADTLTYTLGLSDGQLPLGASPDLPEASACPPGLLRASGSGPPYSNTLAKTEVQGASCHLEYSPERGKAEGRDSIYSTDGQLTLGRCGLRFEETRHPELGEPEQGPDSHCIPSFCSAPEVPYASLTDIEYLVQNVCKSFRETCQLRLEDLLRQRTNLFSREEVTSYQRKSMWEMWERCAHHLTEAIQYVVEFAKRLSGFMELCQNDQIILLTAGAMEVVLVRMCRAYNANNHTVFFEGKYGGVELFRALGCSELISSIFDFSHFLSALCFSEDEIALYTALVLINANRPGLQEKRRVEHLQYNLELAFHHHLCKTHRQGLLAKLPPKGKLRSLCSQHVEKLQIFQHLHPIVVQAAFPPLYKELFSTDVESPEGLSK
#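 Stable Schneider cell line, Gal4 DNA-binding domain fused to ROR gamma, UAS-luciferase. Cmpd 1 hr RT → CuSO4 700 uM final → 20 hr RT → luciferase reagent 10 min → luminescence.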
# DT40 TDP1 no CPT: qHTS for Inhibitors of human tyrosyl-DNA phosphodiesterase 1 (TDP1): qHTS in cells in absence of CPT; DT40 Tdp1-/- hTDP1 cells, no CPT, ATP luminescence, 48 h; Potency, µM (highest dose often 46.2 µM), usual class: inhibitors; 420,000 tested, 15% active; also: nearly all actives have a fitted effect of over 55% in size
#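 Seeded 400 DT40-hTDP1 cells/well (vehicle DMSO, no 20 nM CPT); pinned compounds; ≥48 hr at 37 °C; CellTiter-Glo luminescence as viability measure.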
# LDHA inh: LDHA (human) enzyme inhibition; P00338; purified LDHA, NADH/diaphorase-resazurin fluorescence; active compounds read low; activity change, % (values are at about 110 or 230 µM); 480,000 tested, 0.15% active; in the data active = activity change below about -30%; inconclusive = mostly about -25% to -30%
#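 LDH5 2 nM; NADH 0.06 mM, pyruvate 0.2 mM; 200 mM Tris pH 7.4, EDTA, Tween-20; 5 min RT. Detection: diaphorase 0.133 mg/mL + resazurin 37 µM, fluorescence ex540/em590 at 0 and 20 min; normalized to enzyme-free and DMSO wells.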
# Hits are given with their value; . = inactive; ? = inconclusive; / = no result given; ! = repeats disagree; [ ] = another dose, or the depositor's remark. Unless noted, calls follow the shape of the dose curve; as a rule, active = well fitted curve in the direction sought with a large enough effect; inconclusive = small, poorly fitted or top-dose-only effect, or another doubt; inactive = no such curve, though single readings can be large; an effect the other way counts as inactive or inconclusive.
SMILES,Gal4-VP16 FLuc,DT40 TDP1 CPT,IL-1B inflam inh,RORg inh,DT40 TDP1 no CPT,LDHA inh
Cc1cc2c(cc1S(=O)(=O)N1CCN(c3ccccc3)CC1)OCCN2C,.,7.31µM,.,.,.,.
CCOC(=O)c1c(C)n(CC(=O)OC)c2ccc(O)cc12,/,/,/,/,/,.
Clc1cccc(-c2nnc(SC/C=C/c3ccccc3)n2Cc2ccco2)c1,.,20.6µM,-84.4,.,?,.
Nc1nc2c(ncn2C2OC(CO)CC2O)c(=O)[nH]1 (stereo not drawn),?,0.92µM,/,20µM,1.46µM,/
COC(=O)c1ccccc1C(=O)N(c1ccccc1)c1ccccc1,/,6.51µM,.,/,14.6µM,.
Cc1ccc(-c2nc(NC(=O)CSc3ccc4ccccc4n3)ns2)cc1,?,15µM!,.,.,?,.
COc1ccc(/C=N/n2c(N)nc3ccccc32)cc1OC,?,.,-60.1,12.6µM,.,.
O=C(c1ccc([N+](=O)[O-])o1)N1CCN(c2nc3ccc(F)cc3s2)CC1,/,20.6µM,.,/,23.1µM,.
Cc1c(C(=O)c2ccccc2)oc2ccc(N)cc12,/,/,/,/,/,.
Cc1ccc(CNC(=O)c2cc3c(C)nn(C)c3s2)cc1,/,/,/,/,/,.
O=C(NC(=S)Nc1ccc2c(c1)OCCO2)c1ccc(F)cc1Cl,?,.,?,11.2µM,.,.
CCc1cc2c(=O)c(-c3cnn(-c4ccccc4)c3)c(C)oc2cc1OCC(=O)Nc1cccc(C)c1,.,3.3µM,.,.[10 µM],5.2µM,.
Cc1nc(SCC(=O)Nc2ccc(S(=O)(=O)N3CCOCC3)cc2)c2c(C)c(C)sc2n1,/,25.9µM,?,/,?,.
CC1=C(C(=O)OCC(C)C)C(c2ccccc2Cl)NC(=O)N1C (stereo not drawn),.,8.2µM,.,.,13µM,.
CCN(c1ccccc1)S(=O)(=O)c1cc(C(=O)NCC(c2ccc(OC)cc2)N(C)C)ccc1C (stereo not drawn),/,?,-74,/,16µM,.
CC(O)c1nc2ccccc2n1CCCCOc1ccccc1 (stereo not drawn),.,.,.,.,15µM,.
CCCCOc1ccc(OC(=O)Nc2cc(Cl)ccc2OC)cc1,.,18.4µM,.,.,14.6µM,.
COc1cccc(C(C)(O)c2nc(-c3cc4ccccc4o3)cs2)c1 (stereo not drawn),/,16.4µM,.,/,23.1µM,.
COc1ccc(/C=C2/N=C3CCCCCN3C2=O)cc1OC,?,?,.,.,29µM,.
COC(=O)c1ccc2nc(-c3ccc4c(c3)OCO4)cn2c1,?,.,.,?,.,.
COc1ccc(Cl)cc1N/C(N)=N/c1nc(C)cc(C)n1,.,.,.,.,.,.
O=C(CSc1cccc[n+]1[O-])c1cccs1,.,?,.,.,4.1µM,.
COc1ccccc1NC(=O)CN(c1ccc(C23CC4CC(CC(C4)C2)C3)cc1)S(C)(=O)=O,.,13µM,.,.,14.6µM,.
COC(=O)Nc1ccc(C(=O)OC(C)C)cc1,/,/,/,/,/,.
CC1(C)CC(Nc2ccc(Nc3ccccc3)cc2)CC(C)(C)N1,?,16.4µM,-81.0,?,4.61µM,.
SMILES,Gal4-VP16 FLuc,DT40 TDP1 CPT,IL-1B inflam inh,RORg inh,DT40 TDP1 no CPT,LDHA inh
Cc1cc(C)cc(NC(=S)NCCc2ccccc2)c1,/,/,/,/,/,.
CCCCCC1CCC(c2ccc(OC(=O)c3ccco3)cc2)CC1 (stereo not drawn),/,/,/,/,/,.
O=C(Cn1c(=O)n(Cc2nc(-c3ccccc3)no2)c(=O)c2ccccc21)Nc1cccc(Cl)c1,/,?,/,/,?,.
O=C(NCc1cccc(CNC(=O)Nc2ccccc2C(=O)NCCc2ccccc2)c1)Nc1ccccc1C(=O)NCCc1ccccc1,/,/,/,/,/,.
CC[N+](C)(C)CCN(Cc1ccc(Cl)cc1)c1ccccn1,.,18µM,.,.,9.2µM,.
CS(=O)Cc1cccc(C(=O)NC2CCCCC2)c1 (stereo not drawn),/,/,/,/,/,.
COc1ccc(NC(=S)NC(=O)c2cc3ccccc3o2)c(OC)c1,.,.,.,8.9µM,.,.
CC(C)(C)C(=O)Nc1cccc(NC(=O)Cc2ccccc2Cl)c1,/,/,/,/,/,.
O=C(O)C(c1c[nH]c2ccc(Br)cc12)N1CCN(c2ncc(Br)cn2)CC1 (stereo not drawn),/,/,/,/,/,.
Cc1cc(C(=O)N2CCN(CCc3ccccc3)CC2)no1,.,.,.,.,.,.
COc1ccc(C(CNC(=O)c2ccc(S(=O)(=O)N(C)C)cc2)N(C)C)cc1 (stereo not drawn),.,.,.,.,.,.
O=C(CCC(=O)c1ccc(Cl)cc1)OCC(=O)c1ccc(OCc2ccccc2)cc1,/,/,/,/,/,.
CCN(Cc1ccccc1)S(=O)(=O)c1ccc(C(=O)Nc2nnc(C3CC3)o2)cc1,0.56µM,?,.,.,16µM,.
CCO[C@@H]1OC(C(=O)NCc2nc3ccccc3[nH]2)=C[C@H](C2CC2)[C@H]1CCCO,.,4.6µM,.,.,2.9µM,.
Cc1ccc2c(C)cc(=S)[nH]c2c1,?,?,.,4µM,?,.
CCOC(=O)c1cc2c(=O)n3ccccc3nc2n(CCCOC)c1=NC(=O)c1cc2ccccc2o1,/,23µM,/,/,18µM,.
Cc1sc(NC(=O)c2ccc(Cl)c(S(=O)(=O)N3CCOCC3)c2)nc1-c1ccc(F)cc1,/,/,/,/,/,.
CCCCNC(=O)C[C@@H]1C[C@@]2(C(=O)OC)CCCCC=C2N(Cc2ccco2)C1=O,/,?,.,/,?,.
COC(=O)c1ccc(C(=O)OC)c(NC(=S)N2CCN(c3cccc(Cl)c3)CC2)c1,.,.,.,.[10 µM],?,.
CC1S/C(=N/N=C2CCC(C(C)(C)C)CC2)NC1=O (stereo not drawn),5µM,?,.,2.5µM,?,.
COc1cc(OC)c2c(-c3cccc(-c4cccc(C)c4)c3)cc(=O)oc2c1,.,4.11µM,.,.,3.66µM,.
COC(=O)CC1C(=O)NCCN1C(=S)NC(=O)C(c1ccccc1)c1ccccc1 (stereo not drawn),15.8µM,.,.,10µM,.,.
C=C(COC(C)=O)C1Cc2c(ccc3c2OC2COc4cc(OC)c(OC)cc4C2C3=O)O1 (stereo not drawn),/,/,/,/,/,.
CCOC(=O)N1CCc2c(sc(NCc3sccc3C)c2C(=O)Nc2ccc(OC)cc2OC)C1,/,?,/,/,?,.
CN(C)CCCNc1ncnc2oc(-c3ccccc3)c(-c3ccccc3)c12,.,?,-83,.,?,.
O=C(CCS(=O)(=O)c1ccc(Br)cc1)N1CCN(c2ccc(F)cc2)CC1,.,?,.,.,16µM,.
CCN(C(=O)C(=O)c1c(C)n(C)c2ccccc12)c1ccc(OC)cc1,/,/,/,/,/,.
CCCCCn1c(=NC(=O)c2ccco2)c(C(=O)OCC)cc2c(=O)n3ccccc3nc21,.,16µM,-74!,.,15µM,.
